# Data: the supplement of paper PMC4206467
# Test system: Perkinsus marinus PRA240
# Experiment: ATP content (proliferation) relative to DMSO control; higher = more parasite growth (less inhibition)
# Settings: 20 µM; 4 days
# Experimental: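 Perkinsus marinus PRA240 trophozoites (2-5x10^6 cells/ml, 100 µl, 96-well) were exposed once to MMV Malaria Box compounds at 20 µM (0.1% DMSO) in triplicate. ATP content (ATPlite bioluminescence) was read at day 4 post-exposure and normalised to DMSO + cells control wells (100% activity). Compounds were identified by joining plate and well to the Malaria Box list.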
row,SMILES,ATP content [%]
1,COc1ccccc1N1CCN(C(CNS(=O)(=O)c2ccc(Cl)cc2)c2cccnc2)CC1 (configuration not stated),111
2,COc1ccc(C(=O)NC(c2ccccc2Cl)c2cc(Cl)c3cccnc3c2O)cc1 (configuration not stated),29.8
3,Cc1ccc(Nc2nc(N)c3ccccc3n2)cc1Cl,4.69
4,COc1ccc(Nc2cc(C)nc(NCc3ccccc3)n2)cc1,93.8
5,CCCCc1ccc(NS(=O)(=O)c2cc3c4c(c2)CCN4C(=O)CC3)cc1,115
6,CCOc1c(Br)cc(C2C(C(=O)OC)=CN(C)C=C2C(=O)OC)cc1OC,123
7,Oc1ccc(Cl)cc1CNc1nc2ccccc2[nH]1,49.7
8,O=C(NC1CCCCC1)C(c1cccs1)N(CCc1ccccc1)C(=O)c1ccco1 (configuration not stated),101
9,O=C(NCc1ccco1)C1CCN(S(=O)(=O)c2ccc(Br)cc2)CC1,147
10,CCOc1ccccc1NC(=O)CN1CCN(C(=O)c2ccco2)CC1,66.6
11,O=C(Nc1ccc(N2CCN(Cc3ccccc3)CC2)cc1)c1cccs1,86.8
12,CN(C)c1ccc(N2C(N)=NC(N)=NC2(C)C)cc1,114
13,CCOc1cccc2sc(N(Cc3cccnc3)C(=O)C3CCCCC3)nc12,79.5
14,O=C(Nc1ccc(N2CCCCC2)c(Cl)c1)c1ccc(Br)o1,33.7
15,O=C(Nc1ccc(Br)cc1)Nc1cccc(Cl)c1,142
16,C=CCc1c(C)nc2ccccc2c1O,48
17,CCOc1cc(Cl)c(C(C)NC(=O)c2ccccc2)cc1OCC (configuration not stated),91.1
18,O=c1nc(C=Cc2ccc(Br)cc2)oc2ccccc12,11.1
19,CCN(CC)CCNc1ncnc2c1[nH]c1ccc(Br)cc12,141

row,SMILES,ATP content [%]
1,OC(CNCc1ccccc1)Cn1c2ccccc2c2ccccc21 (configuration not stated),105
2,COc1ccc(Nc2nc(NCc3ccccc3)c3ccccc3n2)cc1,103
3,O=C(NC1CCN(Cc2ccccc2)CC1)c1cc2nc(-c3ccc(Cl)s3)cc(C(F)(F)F)n2n1,118
4,COc1cccc(Nc2nc(N)c3ccccc3n2)c1,9.11
5,COc1ccc2c(c1OC)C(=O)N1c3ccccc3N=C(c3ccc(C)cc3)CC21 (configuration not stated),155
6,CC(C)CCNCC(O)Cn1c2ccccc2c2ccccc21 (configuration not stated),140
7,COc1ccc(CNC2CCN(c3ccc(NC(=O)c4cccc(Cl)c4)cc3)CC2)cc1OC,102
8,COc1cc2c(cc1OC)C1=NNC(=O)C1=NC(C)(C)C2,42.2
9,CCN(CC)S(=O)(=O)c1ccc(-c2csc(Nc3ccc(C)c(C)c3)n2)cc1,142
10,CCc1ccc(Nc2cc(C)nc3nc(C)nn23)cc1,139
11,O=C1c2ccccc2-c2nnc(-c3ccc(Br)cc3)cc21,67.7
12,CCOC(=O)c1c(C)n(-c2ccccc2)c2ccc(OC(=O)c3cc(OC)c(OC)c(OC)c3)cc12,141
13,COc1ccc(C2N(C)c3ccccc3N2C)cc1,101
14,O=C(NCc1ccco1)C1CCN(S(=O)(=O)c2ccc(Cl)cc2)CC1,89.8
15,Oc1c2c(nc3cc(-c4ccccc4)nn13)CCCC2,47.5
16,O=C(Cc1ccccc1)NC(c1ccc(Cl)cc1)c1c(O)ccc2ccccc12 (configuration not stated),36
17,CCn1c(SCC(=O)Nc2cc(C(F)(F)F)ccc2Cl)nc2ccccc2c1=O,102
18,O=C(Nc1ccc(Cl)c(Cl)c1)Nc1ccc(Cl)c(Cl)c1,91.6
